Assay results from PubChem BioAssay AID1159580 (chemical genetic matrix, 2015).
“And” between values parts separate entries of the source, which are not always exact repeats. Equal entries are not always repeated. Hit rate of the full screen: of about 5,500 compounds, about 2,000 (36%) were called active. Roughly 18% stayed inconclusive and do not appear here. No stated cut-off is given here; in the data, active means normalized growth mostly below about 0.91 (no sharp cut-off); inconclusive means no clear call, values can overlap the other calls; inactive means mostly above about 0.92. The list shows a part of the results.

Experiment: chemical genetic growth profiling, strain panel (AID 1159580);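 further: tested at 20 µM; growth read once vehicle control cultures reached saturation at 30 °C; 1 = growth at the plate median or of vehicle wells; lower values mean less growth of the strain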
Settings: S. cerevisiae deletion strains, growth OD

Measured: normalized growth

O=C(O)CN1C(=O)c2cccc3cccc(c23)C1=O
inactive: locus YAL013W, strain DEP1, active compounds read low 1 | locus YAL021C, strain ccr4, active compounds read low 0.956 | locus YAL026C, strain drs2, active compounds read low 0.987 | locus YAL030W, strain snc1, active compounds read low 0.986 | locus YBL061C, strain skt5, active compounds read low 0.973 | locus YBR009C, strain hhf1, active compounds read low 0.985 | locus YBR021W, strain FUR4, active compounds read low 1 | locus YBR023C, strain chs3, active compounds read low 0.976 | locus YBR171W, strain sec66, active compounds read low 0.968 | locus YBR229C, strain ROT2, active compounds read low 1.01 | locus YBR231C, strain swc5, active compounds read low 0.986 | locus YBR279W, strain paf1, active compounds read low 0.978 | locus YCL011C, strain gbp2, active compounds read low 0.975 | locus YCL016C, strain dcc1, active compounds read low 0.982 | locus YCL029C, strain bik1, active compounds read low 0.978 | locus YCL061C, strain MRC1, active compounds read low 0.985 | locus YCL069W, strain vba3, active compounds read low 0.99 | locus YCR088W, strain abp1, active compounds read low 1.01 | locus YDL005C, strain med2, active compounds read low 0.974 | locus YDL035C, strain GPR1, active compounds read low 0.994 | locus YDL040C, strain nat1, active compounds read low 0.982 | locus YDL074C, strain BRE1, active compounds read low 1.05 | locus YDL101C, strain DUN1, active compounds read low 1.01 | locus YDL134C, strain PPH21, active compounds read low 0.994 | locus YDL185W, strain tfp1, active compounds read low 0.964 | locus YDL192W, strain arf1, active compounds read low 0.991 | locus YDR001C, strain nth1, active compounds read low 0.979 | locus YDR069C, strain doa4, active compounds read low 0.993 | locus YDR101C, strain arx1, active compounds read low 0.998 | locus YDR137W, strain rgp1, active compounds read low 0.938 | locus YDR159W, strain sac3, active compounds read low 0.993 | locus YDR162C, strain NBP2, active compounds read low 0.982 | locus YDR195W, strain ref2 1.01 | locus YDR297W, strain sur2, active compounds read low 0.979 | locus YDR318W, strain mcm21, active compounds read low 0.978 | locus YDR334W, strain swr1, active compounds read low 0.967 | locus YDR335W, strain msn5, active compounds read low 0.985 | locus YDR388W, active compounds read low 0.994 | locus YDR392W, strain spt3, active compounds read low 0.811 | locus YDR502C, strain sam2, active compounds read low 0.998 | locus YEL003W, strain gim4, active compounds read low 0.99 | locus YEL037C, strain rad23, active compounds read low 0.982 | locus YEL061C, strain CIN8 (second series), active compounds read low 0.974 | locus YEL061C, strain CIN8, active compounds read low 1.01 | locus YER015W, strain faa2, active compounds read low 0.998 | locus YER016W, strain bim1, active compounds read low 0.996 | locus YER110C, active compounds read low 0.977 | locus YER111C, strain swi4, active compounds read low 0.975 | locus YER155C, strain BEM2 (second series), active compounds read low 0.954 | locus YER155C, strain BEM2, active compounds read low 0.999 | locus YER167W, strain BCK2, active compounds read low 0.991 | locus YFR010W, strain ubp6, active compounds read low 0.968 | locus YGL078C, strain dbp3, active compounds read low 0.986 | locus YGL086W, strain mad1, active compounds read low 1 | locus YGL167C, strain pmr1, active compounds read low 0.987 | locus YGL173C, strain kem1, active compounds read low 0.983 | locus YGL227W, strain vid30, active compounds read low 0.996 | locus YGL240W, strain doc1, active compounds read low 1 | locus YGL248W, strain PDE1, active compounds read low 1.02 | locus YGL253W, strain hxk2, active compounds read low 0.984 | locus YGR135W, strain pre9, active compounds read low 0.966 | locus YGR252W, strain gcn5, active compounds read low 1.04 | locus YHR013C, strain ard1, active compounds read low 0.909 | locus YHR027C, strain rpn1, active compounds read low 0.985 | locus YHR030C, strain SLT2, active compounds read low 0.99 and 0.965 | locus YHR079C, strain IRE1 (second series), active compounds read low 0.984 | locus YHR079C, strain IRE1, active compounds read low 0.972 | locus YHR094C, strain hxt1, active compounds read low 0.994 | locus YHR129C, strain ARP1, active compounds read low 0.994 | locus YHR142W, strain chs7, active compounds read low 0.944 | locus YHR200W, strain rpn10, active compounds read low 0.972 | locus YIL066C, strain RNR3, active compounds read low 1.01 | locus YIL073C, strain SPO22, active compounds read low 0.897 | locus YIL125W, strain kgd1, active compounds read low 0.989 | locus YIR030C, strain dcg1, active compounds read low 0.985 | locus YJL092W, strain hpr5, active compounds read low 0.981 | locus YJL095W, strain BCK1 (second series), active compounds read low 0.986 | locus YJL095W, strain BCK1, active compounds read low 1.04 and 0.965 | locus YJL115W, strain asf1, active compounds read low 0.982 | locus YJL129C, strain trk1, active compounds read low 0.988 | locus YJL134W, strain LCB3, active compounds read low 0.998 | locus YJL154C, strain vps35, active compounds read low 1.01 | locus YJL164C, strain tpk1, active compounds read low 0.989 | locus YJL166W, strain qcr8, active compounds read low 0.953 | locus YJL168C, strain set2, active compounds read low 0.993 | locus YJL187C, strain SWE1 (second series), active compounds read low 1.04 | locus YJL187C, strain SWE1, active compounds read low 0.976
